# Values joined by “and” are separate entries in the source; they are usually repeats but may differ in a detail not shown here. Equal entries are not always repeated. Results filed as inconclusive are left out. Where a structure was tested more than once in an assay, its records may differ in their call. Active and inactive are the calls of the source. Rule for the calls: active = hit-call score of the fitted dose curve at least 0.9, where 1 is the maximum; inconclusive = response in the unintended direction; inactive = score below 0.9.
# Columns and labels:
# [1] = biological target: Cellular tumor antigen p53 (Homo sapiens) (UniProt P04637); test: TOX21_p53_BLA_p2_ratio: Tox21 HCT-116 p53 Agonism Beta-lactamase Assay, Ratio, Phase 2 (AID 2283592)
# Chain of Cellular tumor antigen p53 (Homo sapiens) (P04637 whole entry, looked up): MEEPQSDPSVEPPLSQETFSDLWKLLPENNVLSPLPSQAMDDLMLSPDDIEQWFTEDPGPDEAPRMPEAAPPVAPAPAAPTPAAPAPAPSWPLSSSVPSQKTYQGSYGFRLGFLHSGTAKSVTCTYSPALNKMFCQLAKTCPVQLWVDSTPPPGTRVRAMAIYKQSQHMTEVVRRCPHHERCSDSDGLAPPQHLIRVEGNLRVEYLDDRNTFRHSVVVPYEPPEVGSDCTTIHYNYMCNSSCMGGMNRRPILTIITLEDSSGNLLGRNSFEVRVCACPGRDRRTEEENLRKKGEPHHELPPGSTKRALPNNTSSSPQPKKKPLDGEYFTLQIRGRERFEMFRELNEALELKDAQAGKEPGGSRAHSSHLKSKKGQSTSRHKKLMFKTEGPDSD
# Outline: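 Readout: blue/green (460/530 nm) FRET emission ratio after 2 h CCF4-AM loading at room temperature, excitation 405 nm. HCT116 p53 bla cells, 16 h compound exposure at 37C, 5% CO2; agonist direction fitted against DMSO baseline.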
# [2] = TOX21_p53_BLA_p3_viability: Viability Assessment in the Tox21 HCT-116 p53 Agonism Beta-lactamase Assay, Phase 3 (AID 2283593);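 note: cells exposed to compound for 16 h before reading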
# Outline: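 HCT-116 cells (4000/well) rested 5 h at 37C, then got DMSO compounds by pin tool (217-fold dilution) for 16 h at 37C, 5% CO2. After the bla read, CellTiter-Glo was added and luminescence read at 30 min, room temperature.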
# [3] = biological target: Cellular tumor antigen p53 (Homo sapiens) (UniProt P04637); test: TOX21_p53_BLA_p3_ratio: Tox21 HCT-116 p53 Agonism Beta-lactamase Assay, Ratio, Phase 3 (AID 2283596)
# Outline: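 Cells were seeded at 4000/well, rested 5 h at 37C, then dosed with DMSO compound solutions (217-fold dilution) for 16 h. CCF4-AM substrate was loaded for 2 h at room temperature, and the 460/530 nm emission ratio was fitted for gain of signal versus DMSO.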
# [4] = TOX21_p53_BLA_p4_viability: Viability Assessment in the Tox21 HCT-116 p53 Agonism Beta-lactamase Assay, Phase 4 (AID 2283597);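 note: hits lower the luminescence signal meaning cytotoxicity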
# Outline: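 ATP content by CellTiter-Glo luminescence, 30 min RT, read after the beta-lactamase ratio step. Cells: HCT116, 4000/well, compound added after 5 h, exposure 16 h at 37C. Signal loss = reduced viability.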
# [5] = TOX21_p53_BLA_p5_viability: Viability Assessment in the Tox21 HCT-116 p53 Agonism Beta-lactamase Assay, Phase 5 (AID 2283600)
# Outline: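 ATP luminescence (CellTiter-Glo, 30 min, RT) served as the viability read-out, with loss of signal indicating cytotoxicity. Compounds in DMSO were pinned at a 217-fold dilution onto 4000 cells/well and incubated 16 h, 37C.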
# [6] = biological target: Cellular tumor antigen p53 (Homo sapiens) (UniProt P04637); test: TOX21_p53_BLA_p4_ratio: Tox21 HCT-116 p53 Agonism Beta-lactamase Assay, Ratio, Phase 4 (AID 2283601)
# Outline: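 HCT116 cells carrying an inducible beta-lactamase reporter were plated at 4000 cells/well, rested 5 h, then exposed to compounds in DMSO (217-fold dilution) for 16 h at 37C. CCF4-AM substrate was loaded 2 h at room temperature; 460/530 nm emission ratio scored gain-of-signal versus DMSO.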
# [7] = Tanguay_ZF_120hpf_MORT_legacy: (Legacy) Oregon State University Tanguay Lab 120 Hour Post-fertilization zebrafish Assay for Mortality (AID 2283633)
# Outline: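 Brightfield scoring of embryo death (binary) at 24 and 120 hpf; static exposure 6–120 hpf, 28C, sealed and foil-covered. Pronase-dechorionated 5D wild-type larvae, single embryo per well. DMSO 0.64% v/v; trimethyltin chloride 5uM positive control.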
# [8] = Tanguay_ZF_120hpf_AXIS_legacy: (Legacy) Oregon State University Tanguay Lab 120 Hour Post-fertilization zebrafish Assay for Body Axis Malformation (AID 2283635);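 for AC50: potency for an increased fraction of larvae scored with body axis malformation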
# Outline: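 Embryos: 5D wild-type, pronase-dechorionated 4 hpf; static exposure 6–120 hpf, 28C, sealed, dark, 1 embryo/well, 0.64% DMSO. 120 hpf axis malformation scored present/absent; dead embryos excluded. Analysed as gain of signal vs DMSO.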
# [9] = Tanguay_ZF_120hpf_SNOU_legacy: (Legacy) Oregon State University Tanguay Lab 120 Hour Post-fertilization zebrafish Assay for Snout Malformation (AID 2283637)
# Outline: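 Dechorionated zebrafish, individually housed from 6 hpf in covered, sealed wells at 28C with 0.64% DMSO vehicle, were examined at 120 hpf for snout malformation. Responses were binary and analysed positive-direction relative to DMSO.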
# [10] = Tanguay_ZF_120hpf_JAW_legacy: (Legacy) Oregon State University Tanguay Lab 120 Hour Post-fertilization zebrafish Assay for Jaw Malformation (AID 2283638)
# Outline: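 Binary jaw-malformation calls at 120 hpf by brightfield imaging; DMSO (0.64% v/v) = baseline. Embryos: 5D wild-type, pronase-dechorionated, one per well from 6 hpf, static exposure, 28C, sealed, dark.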
# [11] = Tanguay_ZF_120hpf_BRAI_legacy: (Legacy) Oregon State University Tanguay Lab 120 Hour Post-fertilization zebrafish Assay for Brain Malformation (AID 2283641)
# Outline: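 Read-out: binary brain morphology call at 120 hpf (brightfield), fitted in gain-of-signal direction vs DMSO. Wild-type Tropical 5D embryos, static exposure, 28C, 0.64% DMSO final; 5uM trimethyltin chloride as positive control.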
# [12] = Tanguay_ZF_120hpf_SOMI_legacy: (Legacy) Oregon State University Tanguay Lab 120 Hour Post-fertilization zebrafish Assay for Somite Malformation (AID 2283647)
# Outline: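 Binary brightfield scoring of somite defects at 120 hpf in 5D wild-type larvae; one dechorionated embryo per well, static exposure from 6 hpf, 28C, sealed and dark. Final DMSO 0.64%; trimethyltin chloride 5uM positive control.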
# [13] = Tanguay_ZF_120hpf_PFIN_legacy: (Legacy) Oregon State University Tanguay Lab 120 Hour Post-fertilization zebrafish Assay for Pectoral Fin Malformation (AID 2283648);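 note: each larva judged yes or no for fin defect by brightfield with dead larvae skipped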
# Outline: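 Scoring of pectoral fin malformation was binary, made at 120 hpf on larvae exposed statically from 6 hpf after enzymatic chorion removal. Activity was fitted upward relative to DMSO controls at 0.64% (vol/vol).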
# [14] = Tanguay_ZF_120hpf_CFIN_legacy: (Legacy) Oregon State University Tanguay Lab 120 Hour Post-fertilization zebrafish Assay for Caudal Fin Malformation (AID 2283649)
# Outline: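 Dechorionated 5D wild-type zebrafish, static exposure 6–120 hpf, 28C, sealed and dark, 0.64% v/v DMSO final. Binary fin-malformation call at 120 hpf, brightfield; gain of signal vs DMSO baseline.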
# [15] = Tanguay_ZF_120hpf_PIG_legacy: (Legacy) Oregon State University Tanguay Lab 120 Hour Post-fertilization zebrafish Assay for Pigmentation Malformation (AID 2283650)
# Outline: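 Endpoint is incidence of abnormal pigmentation at 120 hpf in dechorionated 5D zebrafish exposed singly from 6 hpf at 28C, DMSO vehicle at 0.64%. Embryos dying by 24 or 120 hpf are excluded from scoring.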
# [16] = biological target: Cellular tumor antigen p53 (Homo sapiens) (UniProt P04637); test: TOX21_p53_BLA_p5_ratio: Tox21 HCT-116 p53 Agonism Beta-lactamase Assay, Ratio, Phase 5 (AID 2283599)
# Outline: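 HCT-116 cells carrying a p53-inducible beta-lactamase reporter were seeded at 4000 cells/well and dosed after 5 h with compound in DMSO (217-fold dilution). After 16 h at 37C, CCF4-AM substrate was added for 2 h, and the 460/530 nm emission ratio was scored as gain-of-signal versus DMSO.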
# [17] = Tanguay_ZF_120hpf_EYE_legacy: (Legacy) Oregon State University Tanguay Lab 120 Hour Post-fertilization zebrafish Assay for Eye Malformation (AID 2283636);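 note: binary presence or absence of eye malformation scored by brightfield in 120 hpf larvae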
# Outline: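 Static waterborne exposure of dechorionated zebrafish embryos (strain Tropical 5D), 6 to 120 hpf, sealed plates at 28C, 0.64% DMSO vehicle. Eye malformation is scored as a binary endpoint, with gain of signal analysed relative to DMSO.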
# [18] = Tanguay_ZF_120hpf_OTIC_legacy: (Legacy) Oregon State University Tanguay Lab 120 Hour Post-fertilization zebrafish Assay for Otic Vesicle Malformation (AID 2283639)
# Outline: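 Statically exposed wild-type 5D zebrafish embryos, kept sealed and dark at 28C through 120 hours post fertilization, were examined by brightfield microscopy for otic vesicle defects. Responses were recorded as present or absent and analysed relative to DMSO.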
# [19] = Tanguay_ZF_120hpf_PE_legacy: (Legacy) Oregon State University Tanguay Lab 120 Hour Post-fertilization zebrafish Assay for Pericardial Edema (AID 2283640);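 for AC50: potency for increased incidence of pericardial edema versus DMSO baseline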
# Outline: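 Static waterborne exposure, 5D wild-type embryos, 28C, to 120 hpf; final DMSO 0.64% (vol/vol). Binary PE call at 120 hpf by brightfield; fitted upward vs DMSO baseline. 5uM trimethyltin chloride as positive control.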
# [20] = Tanguay_ZF_120hpf_YSE_legacy: (Legacy) Oregon State University Tanguay Lab 120 Hour Post-fertilization zebrafish Assay for Yolk Sac Edema (AID 2283634)
# Outline: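 Binary brightfield scoring of yolk sac edema at 120 hpf; DMSO baseline, gain-of-signal fitting. Dechorionated 5D larvae, one per well, static exposure 6–120 hpf, 28C, 0.64% DMSO. Dead embryos not scored.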
compound,measurement,setting,value
CCCN(CCC)C(=O)SCC,outcome,[1],inactive
same,outcome,[2],inactive
same,outcome,[3],inactive
same,outcome,[4],inactive
same,outcome,[5],inactive
same,outcome,[6],inactive
same,outcome,[7],inactive
same,outcome,[8],inactive
same,outcome,[9],inactive
same,outcome,[10],inactive
same,outcome,[11],inactive
same,outcome,[12],inactive
same,outcome,[13],inactive
same,outcome,[14],inactive
same,outcome,[15],inactive
O=C(O)C1(C(=O)Nc2ccc(Cl)cc2Cl)CC1,AC50,[1],18.6 µM (active)
same,outcome,[2],inactive
same,outcome,[3],inactive
same,outcome,[4],inactive
same,outcome,[16],inactive
same,outcome,[5],inactive
same,AC50,[6],46.1 µM (active)
same,outcome,[7],inactive
same,AC50,[8],10 µM (active)
same,outcome,[17],inactive
same,outcome,[9],inactive
same,outcome,[10],inactive
same,outcome,[18],inactive
same,outcome,[11],inactive
same,outcome,[12],inactive
same,outcome,[13],inactive
same,outcome,[14],inactive
same,outcome,[15],inactive
CC(C)(C)[C@@H](O)[C@@H](Cc1ccc(Cl)cc1)n1cncn1,outcome,[1],inactive
same,outcome,[2],inactive
same,outcome,[3],inactive
same,outcome,[4],inactive
same,outcome,[5],inactive
same,outcome,[6],inactive
same,outcome,[7],inactive
same,AC50,[8],40.9 µM (active)
same,outcome,[17],inactive
same,AC50,[9],10.5 µM (active)
same,outcome,[10],inactive
same,AC50,[19],45.9 µM (active)
same,outcome,[11],inactive
same,outcome,[12],inactive
same,outcome,[13],inactive
same,outcome,[14],inactive
same,outcome,[15],inactive
CC(=O)[C@H]1CC[C@H]2[C@@H]3CCC4=CC(=O)CC[C@]4(C)[C@H]3CC[C@]12C,outcome,[1],inactive
same,outcome,[2],inactive
same,outcome,[3],inactive
same,outcome,[4],inactive
same,outcome,[16],inactive
same,outcome,[5],inactive
same,outcome,[6],inactive
same,outcome,[7],inactive
same,outcome,[8],inactive
same,outcome,[17],inactive
same,outcome,[9],inactive
same,outcome,[10],inactive
same,outcome,[18],inactive
same,outcome,[11],inactive
same,outcome,[12],inactive
same,outcome,[13],inactive
same,outcome,[14],inactive
same,outcome,[15],inactive
O=C(c1ccc(O)cc1O)c1ccc(O)cc1O,AC50,[1],73.1 µM (active)
same,outcome,[1],inactive
same,AC50,[3],73.8 µM (active) and 73.3 µM (active)
same,AC50,[16],76.4 µM (active) and 74.5 µM (active)
same,outcome,[6],inactive
same,outcome,[7],inactive
same,outcome,[20],inactive
same,outcome,[8],inactive
same,outcome,[17],inactive
same,outcome,[9],inactive
same,outcome,[10],inactive
same,outcome,[18],inactive
same,outcome,[19],inactive
same,outcome,[11],inactive
same,outcome,[12],inactive
same,outcome,[13],inactive
same,outcome,[14],inactive
O=C(Nc1ccc([N+](=O)[O-])cc1Cl)c1cc(Cl)ccc1O,AC50,[1],234 nM (active) and 140 nM (active)
same,AC50,[2],159 nM (active) and 156 nM (active)
same,AC50,[3],299 nM (active) and 230 nM (active)
same,AC50,[4],235 nM (active) and 92 nM (active)
same,AC50,[16],315 nM (active) and 320 nM (active)
same,AC50,[5],0.174 µM (active)
same,outcome,[5],inactive
same,AC50,[6],0.317 µM (active)
same,outcome,[6],inactive
same,outcome,[7],inactive
same,outcome,[8],inactive
same,outcome,[17],inactive
same,outcome,[9],inactive
same,outcome,[10],inactive
same,outcome,[18],inactive
same,outcome,[13],inactive
same,outcome,[14],inactive
same,outcome,[15],inactive

# Reference: PubChem BioAssay (EPA / NIEHS)
